# Assay results published in PubChem BioAssay AID2283112 (EPA ToxCast).
# Results filed as inconclusive are left out. Activity calls are given as the source filed them. The calls were made as follows: active = hit-call score of the fitted dose curve at least 0.9, where 1 is the maximum; inconclusive = response in the unintended direction; inactive = score below 0.9.
# Molecular target: rat CYP1A1, Cyp1a1 (gene 24296) (UniProt P00185)
# Experiment: NVS_ADME_rCYP1A1: NovaScreen (NVS) CYP450-related Enzyme Activity (ADME) Assay for rat CYP1A1
# Protocol: NVS_ADME_rCYP1A1 is a biochemical, single-readout assay that uses extracted gene-proteins from baculovirus-insect cells in a cell-free assay. Measurements were taken 1 hour after chemical dosing in a 96-well plate.NVS_ADME_rCYP1A1 is one of one assay component(s) measured or calculated from the NVS_ADME_rCYP1A1 assay. It is designed to make measurements of enzyme activity, a form of enzyme reporter, as detected with fluorescence intensity signals by Fluorescence technology.Data from the assay component NVS_ADME_rCYP1A1 was analyzed into 1 assay endpoint. This assay endpoint, NVS_ADME_rCYP1A1, was analyzed in the positive analysis fitting direction relative to Acetonitrile as the negative control and baseline of activity. Using a type of enzyme reporter, loss-of-signal activity can be used to understand changes in the enzymatic activity as they relate to the gene Cyp1a1. Furthermore, this assay endpoint can be referred to as a primary readout, because this assay has produced multiple assay endpoints where this one serves a enzymatic activity function. To generalize the intended target to other relatable targets, this assay endpoint is annotated to the cyp intended target family, where the subfamily is xenobiotic metabolism.
# Binding assays used specific radioligands (tritiated, iodinated) with non-radioactive competitive displacement ligands in agonist or antagonist protocols (as indicated) and various reference compounds and inhibitors to titrate specific binding to receptors and transporters. Most enzyme assays (CYPs, kinases, phosphatases, proteases, HDACs) used recombinant protein and specific substrates (fluorescence mostly, some colorimetric and radioactive) and inhibitors, followed by a biochemical separation of substrate and product. All assays for the biochemical HTS were initially run in duplicate at a single concentration (10 uM for CYP450 assays and 25 uM for all others). Assay-chemical combinations meeting a pre-defined threshold (e.g., 30% inhibition and other criteria defined below) were then run in singleton concentration-response format with maximum concentration of 20 uM for CYPs and 50 uM for all others. Each assay was run with positive and negative controls, and concurrent controls on every plate. The follow-up (secondary) screen tested active chemical-pairs in concentration series, as well as a few additional assays not tested in the primary screen, some selected negative inactives, and several cases re-run in the concentration series for confirmatory purposes.
# Sequence of rat CYP1A1, Cyp1a1 (gene 24296) (P00185 whole entry, looked up): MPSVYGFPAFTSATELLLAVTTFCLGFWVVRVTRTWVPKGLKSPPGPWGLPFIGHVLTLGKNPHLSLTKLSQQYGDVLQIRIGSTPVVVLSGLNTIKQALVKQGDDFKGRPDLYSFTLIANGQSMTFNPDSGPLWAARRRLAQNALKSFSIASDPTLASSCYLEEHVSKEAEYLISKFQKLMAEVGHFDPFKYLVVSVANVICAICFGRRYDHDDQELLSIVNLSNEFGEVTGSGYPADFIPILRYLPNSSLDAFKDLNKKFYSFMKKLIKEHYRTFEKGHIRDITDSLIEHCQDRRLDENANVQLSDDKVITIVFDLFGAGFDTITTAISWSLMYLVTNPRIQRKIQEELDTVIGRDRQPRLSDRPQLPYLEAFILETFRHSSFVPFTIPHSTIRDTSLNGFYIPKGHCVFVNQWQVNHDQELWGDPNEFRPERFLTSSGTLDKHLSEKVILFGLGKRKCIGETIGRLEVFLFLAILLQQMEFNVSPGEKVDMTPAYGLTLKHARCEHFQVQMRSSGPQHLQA
Compound,outcome,AC50
COP(=S)(OC)Oc1ccc([N+](=O)[O-])c(C)c1,inactive,
CC[C@H](C)[C@H]1O[C@]2(C=C[C@@H]1C)C[C@@H]1C[C@@H](C/C=C(\C)[C@@H](O[C@H]3C[C@H](OC)[C@@H](O[C@H]4C[C@H](OC)[C@@H](NC)[C@H](C)O4)[C@H](C)O3)[C@@H](C)/C=C/C=C3\CO[C@@H]4[C@H](O)C(C)=C[C@@H](C(=O)O1)[C@]34O)O2,inactive,
COP(=S)(OC)SCn1nnc2ccccc2c1=O,inactive,
CC[C@H](C)[C@H]1O[C@]2(C=C[C@@H]1C)C[C@@H]1C[C@@H](C/C=C(\C)[C@@H](O[C@H]3C[C@H](OC)[C@@H](O[C@H]4C[C@H](OC)[C@@H](O)[C@H](C)O4)[C@H](C)O3)[C@@H](C)/C=C/C=C3\CO[C@@H]4[C@H](O)C(C)=C[C@@H](C(=O)O1)[C@]34O)O2 (tested in a mixture with another compound),inactive,
CC(C)(C)C(=O)C(Oc1ccc(Cl)cc1)n1cncn1 (stereo not given),,16.9 µM (active)
COP(=S)(OC)Oc1ccc([N+](=O)[O-])cc1,inactive,
CCOP(=S)(OCC)SCn1c(=O)oc2cc(Cl)ccc21,inactive,
COc1nc(C)nc(NC(=O)NS(=O)(=O)c2ccccc2Cl)n1,inactive,
CCOP(=S)(OCC)Oc1ccc([N+](=O)[O-])cc1,,7.95 µM (active)
CCCN(CCOc1c(Cl)cc(Cl)cc1Cl)C(=O)n1ccnc1,,2.23 µM (active)
